# From PubChem BioAssay (NCATS)
# Inconclusive results are not listed. A number with no mark means an inactive call. Calls of active or inactive are those of the source. Calls follow the shape of the dose curve; as a rule, active = well fitted cell-killing curve with a large enough effect; inconclusive = small, poorly fitted or top-dose-only effect, or effect the other way; inactive = no such curve, though single readings can be large or run the other way.
# Assay: Quantitative High-Throughput drug screen in 47 multiple myeloma cell lines against the NCATS MIPE library collection: FR4_PLB cell viability assay (AID 1918924; also: nearly all actives have a fitted effect of over 35% in size)
# Conditions: FR4_PLB myeloma cells viability, CellTiter-Glo ATP, 48 h; series mostly up to 45.8 µM; viability (% of DMSO control): at the top concentration
# Description: PI: Beverly A. Mock Ph.D.
# Laboratory of Cancer Biology and Genetics,
# Center for Cancer Research, National Cancer Institute,
# National Institute of Health, Bethesda, Maryland
# Drug resistance and disease progression are common in multiple myeloma (MM) patients, underscoring the need for new therapeutic combinations. […] We hypothesized that effective combinations would reduce MYC expression and enhance p16 activity. […] These preclinical data identify potentially useful drug combinations for evaluation in drug-resistant MM and reveal potential mechanisms of combined drug sensitivity.
# Described herein is the primary MIPE qHTS used to cherrypick compounds. Validated compounds were then further tested for potential synergistic activiy.
# [1] Peat TJ, Gaikwad SM, Dubois W, Gyabaah-Kessie N, Zhang S, Gorjifard S, Phyo Z, Andres M, Hughitt VK, Simpson RM, Miller MA, Girvin AT, Taylor A, Williams D, D'Antonio N, Zhang Y, Rajagopalan A, Flietner E, Wilson K, Zhang X, Shinn P, Klumpp-Thomas C, McKnight C, Itkin Z, Chen L, Kazandijian D, Zhang J, Michalowski AM, Simmons JK, Keats J, Thomas CJ, Mock BA. Drug combinations identified by high-throughput screening promote cell cycle transition and upregulate Smad pathways in myeloma. Cancer Lett. 2023 Aug 1;568:216284. doi: 10.1016/j.canlet.2023.216284. Epub 2023 Jun 24. PMID: 37356470; PMCID: PMC10408729.
# SEQUENCE No. (e.g., 1, 2, 3, etc.); […] (e.g., Cells, Incubation, Reagent, etc.); VALUE and DESCRIPTION.
# 1; Cells; 5 uL; white, solid bottom 1536-well Greiner assay plate.
# 2; Compounds; 23 nL; Kalypsis pin tool (Wako USA) equipped with a 1536-well pin head to transfer to the assay plates.
# 3; Incubation; 48 hours; 37C incubation.
# 4; Reagent;5uL; CellTiter Glo (Promega).
# 5; Detector; 425V; Luminescence; Viewlux PerkinElmer.
# NOTES (numbers refer to Sequence numbers above)
# 1. The cell-based screening methods employed in this study were like those previously published. Briefly, the corresponding myeloma cell lines were screened in 1,536-well plates with 500 cells, 5-uL per well for inhibition of cell viability (assessed by measuring ATP levels with CellTiterGlo).
# 2. NCATS MIPE 4.0 library of approved and investigational drugs were added using the Kalypsis pin tool. Wells treated with DMSO only for 100% viability and media only wells for 0% viability were used as controls.
# 3. The assay plates were covered and incubated for 48 hours in a 37C, 5% CO2 incubator with controlled humidity.
# 4. After 48 hours, CellTilter-GloTM luminescent substrate mix (Promega) reagent was added to the assay plate and plates we incubated for 5 min at room temperature.
# 5. Signal was measured as median relative luminescence units on a ViewLux (PerkinElmer) multiplate reader.
# [1] Heske CM, Davis MI, Baumgart JT, Wilson K, Gormally MV, Chen L, Zhang X, Ceribelli M, Duveau DY, Guha R, Ferrer M, Arnaldez FI, Ji J, Tran HL, Zhang Y, Mendoza A, Helman LJ, Thomas CJ. Matrix Screen Identifies Synergistic Combination of PARP Inhibitors and Nicotinamide Phosphoribosyltransferase (NAMPT) Inhibitors in Ewing Sarcoma. Clin Cancer Res. 2017 Dec 1;23(23):7301-7311. doi: 10.1158/1078-0432.CCR-17-1121. Epub 2017 Sep 12. PMID: 28899971; PMCID: PMC6636827.
# Potency is read from the fitted curve at half-maximal effect.
Structure (SMILES),Potency,viability (% of DMSO control)
C=CCn1c(=O)c2cnc(Nc3ccc(N4CCN(C)CC4)cc3)nc2n1-c1cccc(C(C)(C)O)n1,0.132 µM (active),
C1Cc2[nH]nc(-c3nn[nH]n3)c2C1,,105%
O=C(O)CO.[NH2-].[NH2-].[Pt+2],,145%
c1ccc2c(CCNc3ccc(Nc4ccncc4)cc3)c[nH]c2c1,,59.2%
O=C(c1ccc(Nc2nccc(-c3cc4ccccc4s3)n2)cc1)N1CCC(N2CCCC2)CC1,13.2 µM (active),
Cc1nc2cnc3ccc(C#Cc4cccnc4)cc3c2n1-c1ccc(C(C)(C)C#N)cc1,0.118 µM (active),
CCN(CC)CCCCNc1ncc2cc(-c3cc(OC)cc(OC)c3)c(NC(=O)NC(C)(C)C)nc2n1,20.9 µM (active),
CCn1nnc2c(N3CCOCC3)nc(-c3ccc(NC(=O)Nc4ccc(C(=O)N5CCN(C)CC5)cc4)cc3)nc21,0.0074 µM (active),
O=c1[nH]c(=O)n(C2CCCO2)cc1F (stereo not given),,122% [at 92.2 µM]
O=C(CCCCCCNC(=O)c1cnc(N(c2ccccc2)c2ccccc2)nc1)NO,2.96 µM (active),
CN(C)CC=CC(=O)Nc1cc2c(Nc3ccc(F)c(Cl)c3)ncnc2cc1O[C@H]1CCOC1,14.8 µM (active),
Nc1nc(Nc2ccc(S(N)(=O)=O)cc2)nn1C(=O)c1c(F)cccc1F,4.18 µM (active),
COc1cc(C)c(Sc2cnc(NC(=O)c3ccc(CNC(C)C(C)C)cc3)s2)cc1C(=O)N1CCN(C(C)=O)CC1 (stereo not given),14.8 µM (active),
COC(=O)[C@]12CCC(C)(C)C[C@@H]1[C@@H]1C(=O)C=C3[C@@]4(C)C=C(C#N)C(=O)C(C)(C)[C@@H]4CC[C@@]3(C)[C@]1(C)CC2,0.372 µM (active),
CC(C)(O)CCc1ccc(OCc2cc(-c3cccc(OC(F)F)c3)c3ncccc3c2)cc1,,109%
CN1CC[C@@H](c2c(O)cc(O)c3c(=O)cc(-c4ccccc4Cl)oc23)[C@@H](O)C1,0.0332 µM (active),
COc1ccc(F)c(F)c1C(=O)c1cnc(NC2CCN(S(C)(=O)=O)CC2)nc1N,2.35 µM (active),
Cn1c2ccccc2c2c3c(c4c5ccccc5n(CCC#N)c4c21)CNC3=O,4.69 µM (active),
CCCCOc1c(C(=O)c2c(F)cc(C)cc2F)cnc2n[nH]cc12,4.18 µM (active),
COc1cc2c(Oc3ccc(NC(=O)C4(C(=O)Nc5ccc(F)cc5)CC4)cc3F)ccnc2cc1OCCCN1CCOCC1,14.8 µM (active),

Structure (SMILES),Potency,viability (% of DMSO control)
COc1ccc(CC2SC(=O)NC2=O)cc1C(=O)NCc1ccc(C(F)(F)F)cc1 (stereo not given),,118%
COc1ccc(-c2cc3c(C)nc(N)nc3n(C3CCC(OCCO)CC3)c2=O)cn1 (stereo not given),0.0332 µM (active),
Nc1ccc(C(=O)c2cc3c(ccc4ccccc43)[nH]2)cc1,1.18 µM (active),
COCCn1c2c([n+](Cc3cnccn3)c1C)C(=O)c1ccccc1C2=O,0.0105 µM (active),
CC(C)(C)c1cnc(CSc2cnc(NC(=O)C3CCNCC3)s2)o1,0.0935 µM (active),
COc1ccc(-n2nc(C(N)=O)c3c2C(=O)N(c2ccc(N4CCCCC4=O)cc2)CC3)cc1,,112%
CNc1nccc(-c2cccnc2Oc2cc(C(=O)Nc3cccc(C(F)(F)F)c3)ccc2C)n1,16.6 µM (active),
O=C(Nc1cc(C(F)(F)F)cc(C(F)(F)F)c1)c1cc(Cl)ccc1O,1.32 µM (active),
Clc1cccc(-n2nnnc2NCc2ccccc2Oc2ccccn2)c1Cl,,113%
Cc1ccc(NC(=O)C2(c3ccc4c(c3)OC(F)(F)O4)CC2)nc1-c1cccc(C(=O)O)c1,0.0469 µM (active),
Cc1nc(Nc2n[nH]c3c2CN(C(=O)N[C@H](CN(C)C)c2ccccc2)C3(C)C)c2sccc2n1,0.833 µM (active),
COc1cc2nccc(Oc3ccc(NC(=O)C4(C(=O)Nc5ccc(F)cc5)CC4)cc3)c2cc1OC,26.4 µM (active),
CCN1CCN(CC(=O)Nc2ccc(-c3cccc4c(=O)cc(N5CCOCC5)oc34)c3sc4ccccc4c23)CC1,1.48 µM (active),
CN1CCN(Cc2ccc(NC(=O)Nc3ccc(Oc4cc(NC(=O)C5CC5)ncn4)cc3)cc2C(F)(F)F)CC1,0.296 µM (active),
CC1(C)OC2=C(C(=O)c3ccccc3C2=O)[C@H](NCc2ccccc2)[C@H]1O,2.64 µM (active),
CC(C)CC(=O)Nc1n[nH]c2c1CN(C(=O)C1CCN(C)CC1)C2(C)C,1.66 µM (active),
CN(C1CCc2c(c3ccccc3n2CC(=O)O)C1)S(=O)(=O)c1ccc(F)cc1 (stereo not given),,114%
COc1cc(=C2C=c3ccccc3=N2)[nH]c1=Cc1[nH]c(C)cc1C,1.18 µM (active),
Cc1cnc(Nc2ccc(F)cc2Cl)nc1-c1c[nH]c(C(=O)N[C@H](CO)c2cccc(Cl)c2)c1,29.6 µM (active),
Nc1ccccc1NC(=O)c1ccc(CNC(=O)OCc2cccnc2)cc1,2.96 µM (active),
